Screening results from PubChem BioAssay.
ST2 IL33 inh – IL1RL1 inhibition | inhibition, % for hits at 17 µM | Q01638 | 2.3% of 78,000 active | AlphaLISA ST2-Fc/biotin-IL-33 interaction, 1 h; in the data active = inhibition above about 30%
Target sequence (Q01638 whole entry, looked up): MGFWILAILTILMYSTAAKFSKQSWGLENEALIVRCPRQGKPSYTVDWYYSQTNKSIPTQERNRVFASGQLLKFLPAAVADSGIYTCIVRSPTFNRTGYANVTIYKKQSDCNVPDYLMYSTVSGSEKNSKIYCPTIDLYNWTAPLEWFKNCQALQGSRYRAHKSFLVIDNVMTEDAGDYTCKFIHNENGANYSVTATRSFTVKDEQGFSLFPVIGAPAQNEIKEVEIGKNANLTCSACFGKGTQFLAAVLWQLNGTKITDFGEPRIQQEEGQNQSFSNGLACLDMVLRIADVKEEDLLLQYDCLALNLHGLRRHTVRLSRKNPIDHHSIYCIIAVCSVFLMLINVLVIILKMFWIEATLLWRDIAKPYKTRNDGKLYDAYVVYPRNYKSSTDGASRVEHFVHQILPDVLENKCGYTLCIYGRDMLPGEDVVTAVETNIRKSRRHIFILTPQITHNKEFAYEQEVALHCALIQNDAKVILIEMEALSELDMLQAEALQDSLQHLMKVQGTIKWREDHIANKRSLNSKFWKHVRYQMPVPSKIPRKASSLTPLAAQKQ
Starred values were filed as active, the others as inactive; i = inactive. This excerpt belongs to a sample that is enriched for hits.

SMILES	ST2 IL33 inh
COc1cc(C(=O)Nc2ccc3c(c2)OCO3)cc(OC)c1OC	i
Cc1cc(N(C)C)nc(Nc2ccc(NC(=O)c3ccccc3C(F)(F)F)cc2)n1	i
CC(=O)Nc1cc(Cl)ccc1OCc1cc(=O)n2oc(C)cc2n1	i
O=C(NC1CCCCC1)c1cc(-c2ccncc2)nc2ccccc12	i
COc1ccccc1C1CC(=O)N2CN(c3ccc(C)c(C)c3)CSC2=C1C#N (configuration not stated)	i
COCc1cc(C)n(CC(=O)c2ccccc2)c(=O)c1C#N	i
COc1cc(/C=C/C(=O)O)cc(OC)c1OC	i
COCCCNC(=O)CN1C(=O)/C(=C\c2ccc(Cl)cc2)Sc2ccccc21	i
COc1cc(C2Oc3ccccc3C=C2[N+](=O)[O-])ccc1OCc1ccccc1 (configuration not stated)	46.0%*
Cc1ccc(C2(O)CCN(C(=O)c3oc4cc(C)ccc4c3C)CC2)nc1	i
COc1cncc(-c2cccc3ccnn23)c1	i
COCCCn1c(=N)c(C(=O)NC2CCCC2)cc2c(=O)n3cccc(C)c3nc21	i
COC(=O)[C@@H]1Cc2ncn(Cc3ccc(Cl)cc3)c2CN1C(=O)c1ccccc1OC	i
Cc1noc([C@@H]2C[C@H](NC(=O)c3ccc(F)cc3)CN2C)n1	40.0%*
O=C(C1CCCN1S(=O)(=O)c1cccc2nsnc12)N1CCCC1 (configuration not stated)	i
COc1cc(/C=c2\sc3nc(-c4ccncc4)nn3c2=O)ccc1OCCC(C)C	i
CCN1CCc2c(sc(NC(=O)c3ccc(Cl)cc3)c2C(=O)OC)C1	89.0%*
O=C(CN1C(=O)/C(=C\c2ccc(C(F)(F)F)cc2)Sc2ccccc21)N1CCCC1	30.0%*
COc1ccc(-n2cc(CN[C@@H](CC(C)C)C(N)=O)c(-c3ccccc3Cl)n2)cc1	i
Cc1cc(C)c(S(=O)(=O)N2CCN(c3cc(-c4ccccc4C)ncn3)CC2)cc1C	i
CCOc1ccc(NC(=O)C(=O)c2ccccc2NC(C)=O)cc1	i
CCCCN1C(=O)S/C(=C\c2cc(C)n(C)c2C)C1=O	39.0%*
Cc1c(O)cc(C(=O)N2CCCC(c3[nH]ncc3-c3ccccc3)C2)cc1O (configuration not stated)	i
Cc1[nH]nc(SCC(=O)N2CCN(c3ccc(F)cc3)CC2)c1[N+](=O)[O-]	i
O=C1N(CC2CCC2)CCCC1(O)CN1CCC2(CC1)OCCO2 (configuration not stated)	i
SMILES	ST2 IL33 inh
CCSC1=N/C(=C\c2ccc3c(c2)OCO3)C(=O)S1	55.0%*
COCc1nnc(NC(=O)c2ccccc2Br)s1	i
O=C(O)c1cccc(NC2=CC(=NS(=O)(=O)c3ccc(F)cc3)c3ccccc3C2=O)c1	45.0%*
CC1(C)CC(=O)C2=C(C1)Nc1nc(SCc3ccccc3F)[nH]c(=O)c1C2c1cccnc1 (configuration not stated)	i
NC(=O)c1ccccc1NC(=O)CCC1CCCCC1	i
CCOc1cc2c(cc1CN1CC[C@H](CO)[C@@H](O)C1)CCC2	i
COc1cc([N+](=O)[O-])ccc1NC(=O)c1c(C)nn(-c2ccccc2)c1Cl	i
CC(C)C[C@@H](N)C(=O)NCc1n[nH]c2c1CCC2	i
COCCCN1C(=O)C(O)=C(C(=O)c2cccs2)C1c1ccc(OC)c(OC)c1 (configuration not stated)	i
O=C(C[C@@H]1O[C@H](CNCc2cccc(Cl)c2)[C@@H](O)[C@H]1O)N1CCCC1	i
CC(C)n1c(-c2ccccc2)csc1=Nc1ccccc1	70.0%*
CCOC(=O)C1=C(C)Nc2nc(SCc3ccccc3)nn2C1c1ccc(C#N)cc1 (configuration not stated)	i
CCOc1ccc2nc(Nc3nc4c(c(=O)[nH]3)CCC4)nc(C)c2c1	31.0%*
O=S(=O)(Nc1ccc(Oc2ccccc2)cc1)c1ccc(Cl)cc1	i
COCCN(CC1CCN(Cc2ccccc2OC)CC1)C1CCN(C(C)=O)CC1	i
CCc1ccc(-n2c(CN3CCN(C(=O)NCc4cccc(F)c4)CC3)nc3cccnc32)cc1	i
O=C(CN1C(=O)/C(=C\c2cccc(Cl)c2)Sc2ccccc21)NCCN1CCOCC1	36.0%*
Cc1cc(Nc2ccccc2)nc(Nc2ccc(NC(=O)c3cccc(Br)c3)cc2)n1	i
O=C(Nc1cc(-c2nc3ccccc3s2)ccc1Cl)c1ccco1	39.0%*
C=CCOc1ccc(/C=C2\C(=O)NN(c3cccc(Br)c3)C2=O)cc1OC	34.0%*
COc1ccc(-c2noc([C@@H]3C[C@@H](O)CN3Cc3ccc(Cl)cc3)n2)cc1	i
COC(=O)Cn1c(C)cc2ccccc2c1=O	i
O=C1OC(c2ccccc2)OC(=O)C1=Cc1ccc(-c2cccc(C(=O)O)c2)o1 (configuration not stated)	i
Cc1ccc(-n2c(SCC(=O)NCCc3ccccc3)nc3c(c2=O)SCC3)cc1	31.0%*
CCCCNc1nc2c(c(=O)n(Cc3cccc(Br)c3)c(=O)n2C)n1C	32.0%*
SMILES	ST2 IL33 inh
COCCCn1c(SCC(=O)NC2CCCCC2)nc2c(sc3ccccc32)c1=O	i
CC(=O)Nc1ccc(N2C(=O)CC(N3CCCCCC3)C2=O)cc1 (configuration not stated)	i
COc1ccc(Cn2c(Oc3ccccc3C)nc3c2c(=O)n(C)c(=O)n3C)cc1	i
Cc1cccc(N=Cc2cc3c(cc2[N+](=O)[O-])OCO3)c1C	39.0%*
O=C(CSc1nc2ccccc2s1)Nc1ccccn1	i
COc1cc(/C=C2\C(=O)N(c3ccc(C(=O)O)cc3)N=C2C)cc(Cl)c1O	i
N/C(=N/OC(=O)N1c2ccccc2Sc2ccccc21)c1ccccc1	50.0%*
O=C(Nc1c(C(=O)O)oc2ccccc12)c1ccccc1	i
COCCNC(=O)c1c(NC(=O)c2ccc(Br)cc2)sc2c1CCCC2	i
COc1cc(C(=O)Nc2ccc(-c3nc4cc(C)ccc4o3)c(O)c2)cc(OC)c1OC	i
O=[N+]([O-])c1ccc(CN2C[C@H](O)C[C@H]2c2nc(-c3ccc(OC(F)(F)F)cc3)no2)cc1	i
O=C(Nn1cnnc1)c1ccc(C(=O)Nn2cnnc2)cc1	i
COc1ccc(-c2cnn(-c3ccccc3)c2N)cc1OC	i
CCC1CN2CCc3cc(OC)c(OC)cc3C2CC1CC1=NCCc2cc(OC)c(OC)cc21 (configuration not stated)	i
Cc1ccc(CSc2nnc3sc4ccccc4n23)cc1	i
CC(C)=CC(=O)NCC1CCN(Cc2[nH]c3ccc(C)cc3c2C)C1 (configuration not stated)	i
Cc1cccc(N2C(=O)CC(Sc3nccc(C)n3)C2=O)c1 (configuration not stated)	i
CN(C1CCCCC1)S(=O)(=O)c1ccc2[nH]c(=O)cc(C(=O)NCc3cccnc3)c2c1	i
Cc1nc2nc(SCC(=O)NC(C)(C)C)nn2c(C)c1Cc1ccc(F)cc1Cl	i
CC(=O)N1CCc2c(nc(-c3cccnc3)nc2NCCn2cccc2)C1	i
O=C1NC(=Nc2ccccc2)SC1(CO)CO	i
Cc1cccc(-n2ncc3c(N4CCN(c5ccccc5F)CC4)ncnc32)c1	i
CN(C)c1ccc(CN2CCC(O)CC2)cc1	i
COc1ccc(/C=C2\C=C(c3ccc(Cl)cc3)OC2=O)c(C)c1	i
COc1ccc(N=Cc2cc(Br)cc(Br)c2O)c(OC)c1	i
SMILES	ST2 IL33 inh
Cc1cc([N+](=O)[O-])nn1CCCC(=O)Nc1ccc(Cl)cc1	i
O=C(Cc1ccccc1)NCCCc1nc2ccccc2n1Cc1ccccc1F	i
COc1cc(/C=C2\C=C(c3ccc(Cl)cc3)OC2=O)cc(Br)c1OC	i
COc1ccc2cc3cc(C(=O)NCCCN4CCN(Cc5ccccc5)CC4)oc3nc2c1	i
O=C1CSC(c2cccc(Cl)c2Cl)N1c1ccccn1 (configuration not stated)	i
CC(=O)Nc1ccc(C(=O)N2CCN(C)C3(CCN(C)CC3)C2)cc1	i
CCN(CC)S(=O)(=O)c1ccc2oc(C(=O)NC3CCC(C)CC3)c(C)c2c1 (configuration not stated)	i
